DAX1 inh-1: NR0B1 (DAX1) inhibition; hit rate 0.99% among 340,000; HEK293 Gal4-DAX1 luciferase reporter, luminescence; inhibition, % at 6.75 µM; P51843;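 active means inhibition above the mean over all tested compounds plus 3 SD, cut at about 4.2% in these data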;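 further: 0% = DAX1-transfected cells with DMSO and 100% = empty-vector control cells with DMSO; inhibition shows as a rise in luminescence from relieved DAX1 repression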
Target sequence (P51843 207-470 limits assumed): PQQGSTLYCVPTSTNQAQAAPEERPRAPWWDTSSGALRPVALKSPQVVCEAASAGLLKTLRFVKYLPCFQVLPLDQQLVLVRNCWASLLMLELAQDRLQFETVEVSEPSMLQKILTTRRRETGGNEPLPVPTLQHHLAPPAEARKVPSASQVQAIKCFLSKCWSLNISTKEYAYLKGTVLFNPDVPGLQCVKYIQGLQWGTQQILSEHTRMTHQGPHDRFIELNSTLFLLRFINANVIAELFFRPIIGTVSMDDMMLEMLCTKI
hcDAF12 agonist: H. contortus DAF-12 activation, primary screen | HEK293 hcDAF-12 lit1-tk-luc reporter, luminescence; 0% DMSO, 100% Δ7-dafachronic acid | activation, % at 6.8 µM | hit rate 1.4% among 370,000;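 active means activation above the mean of all tested compounds plus 3 SD, cut at about 5.5% in these data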;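 further: 100% = response to 3 µM Δ7-dafachronic acid high control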
ssDAF-12 act: activates DAF-12 receptor from parasite S. stercoralis; HEK293 ssDAF-12/GRIP1 lit1-tk-luc reporter, luminescence; % of 3 µM dafachronic acid response; activation, % at 6.8 µM; hit rate 1% among 370,000;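 active means activation above the mean over all tested compounds plus 3 SD, cut at about 0.9% in these data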;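 further: 0% = DMSO-only wells and 100% = 3 µM delta7-dafachronic acid wells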
DAX1 inh-2: blocks DAX1 repression of SF-1 activated StAR promoter. HEK293T StAR-luciferase reporter, SF-1/DAX-1 repression relief. inhibition, % at 6.8 µM. hit rate 1.1% among 370,000;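 active means inhibition above the mean over all tested compounds plus 3 SD, cut at about 3.6% in these data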;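 further: 0% = DAX-1 cells with DMSO and 100% = cells lacking DAX-1 with DMSO; higher inhibition means more luminescence from relief of DAX-1 repression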
hgDAF12 agonist: hgDAF-12 agonism, primary luciferase screen | AID 687014 | activation, % at 6.8 µM | hit rate 1.8% among 370,000 | HEK293 GAL4-hgDAF12 UAS-luciferase reporter, agonist luminescence; normalized to butyrate control;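 active means activation above a cutoff set at the mean of all screened compounds plus 3 SD, cut at about 10% in these data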;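 further: 0% = DMSO wells and 100% = sodium butyrate wells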
An asterisk follows results filed as active; / = no result shown. Shown are actives, neighbours in structure and some others; about 4.1% of the full set was active somewhere.

SMILES	DAX1 inh-1	hcDAF12 agonist	ssDAF-12 act	DAX1 inh-2	hgDAF12 agonist
C=CCNC(=O)CN(C(=O)Cc1ccc(Cl)cc1)c1cccc(Br)c1	/	-1	-1	0	-3
CCOc1ccc(C=NNC(=O)c2cc(-c3ccc(Cl)cc3)n[nH]2)cc1	/	-2	-2	-4	5
O=c1oc(-c2ccc(O)c(O)c2)cc2cc(O)cc(O)c12	7.6*	13*	1	2	9
NC(=O)c1ccsc1NC(=O)COC(=O)c1cccnc1Cl	0	1	0	1	11*
CN(CCc1ccccn1)C(=O)c1cccnc1Oc1ccccc1	6.4*	1	-1	0	0
O=C(NN1C(=O)c2ccccc2NC1c1ccccn1)c1ccc([N+](=O)[O-])cc1 (stereo unspecified)	-2	-2	1.0*	0	1
N#Cc1ccccc1OCC(=O)NC1CCCCCC1	3	5	0	2	11*
C/C(=N/NC(=O)c1ccccn1)c1c[nH]c2ccccc12	5.8*	6	1	2	12*
COc1ccccc1N/N=C1\COC(C)(C)CC1=O	4.8*	0	-1	0	1
CCOc1ccc(NS(=O)(=O)c2cc(NC(=O)CCC(=O)c3cccs3)ccc2Cl)cc1	5.8*	-4	-2	0	-3
COc1ccccc1C(=O)Nc1cccc(SC)c1	3	3	0	-1	9
CCOC(=O)Cc1nc(N2CCN(C=O)CC2)c2c(C)c(C(=O)OCC)sc2n1	/	-3	-2	0	3
O=C(NCC1CCN(C(=O)C(=O)c2cccs2)CC1)c1ccc2c(c1)OCO2	/	0	-1	0	1
Cc1ccccc1Nc1nc(N)nc(COC(=O)c2cccn2C)n1	5.5*	2	0	3	8
COc1cccc(C(=O)N/N=C(\C)c2ccc(NC(=O)Cc3ccccc3)cc2)c1OC	1	4	0	3.8*	8
COc1ccc(S(=O)(=O)Nc2ccc(C)cn2)cc1	4.6*	-1	-1	0	0
O=C(CSc1nnc(-c2ccccc2)n1-c1ccc(Cl)cc1)c1ccccc1Br	/	-2	-1	-1	-1
O=C(NCCc1cccs1)c1cccs1	1	2	0	3	11*
CN(Cc1ccccc1Cl)C(=O)CCNC(=O)c1ccco1	10*	-1	-1	2	0
O=C1SC(c2ccccc2)=C/C1=C\N1CCCCC1	0	6.1*	0	1	1
O=C(CSc1nc2ccsc2c(=O)n1CC1CCC(C(=O)O)CC1)c1ccc(Cl)cc1 (stereo unspecified)	0	-2	-1	1	-2
Cc1cc(SCCOc2ccccc2)nc(N)n1	5.1*	-2	0	2	7
Cc1cc(C)c(O)c(C(=O)CC2CC(=O)NC(=O)C2)c1	/	-2	-2	-5	-9
O=C(Nc1ccccc1)Nc1nc2ncccn2c1-c1ccc(F)c(F)c1	/	-1	0	2	9
CCOC(=O)c1[nH]c2ccccc2c1NC(C)=O	1	3	0	0	2
SMILES	DAX1 inh-1	hcDAF12 agonist	ssDAF-12 act	DAX1 inh-2	hgDAF12 agonist
CC1CC(C)CN(C(=O)c2cccc(N3C(=O)c4ccccc4C3=O)c2)C1 (stereo unspecified)	0	0	-1	4.3*	-1
Cc1ccc(CN[C@@H]2CC[C@@]34CCCN3C(=O)CCC[C@H]4C2)o1	/	-1	-2	/	-2
COc1ccc(OCC(=O)N/N=C2\CCCc3ccccc32)cc1	-1	3	1.0*	0	-3
COC(=O)[C@]12C[C@H](CC(=O)NCc3cccc4ccccc34)C(=O)N(CCC3=CCCCC3)C1=C[C@H](COCc1ccccc1)O[C@@H]2C	/	-1	-1	1	1
COc1ccc(C=C(C(C)=O)C(=O)c2ccccc2)cc1	/	-1	-1	-2	4
Cc1c(NC2=C(Cl)C(=O)N(c3ccccc3Cl)C2=O)c(=O)n(-c2ccccc2)n1C	0	5	0.9*	0	1
C=CCn1c(C)cc(C(=O)CSc2nnc(C3CC3)n2C2CC2)c1C	0	0	0	4.2*	3
[O-]c1n[n+](-c2ccc(Cl)cc2Cl)cc2ccccc12	4.4*	-1	-1	0	-1
Cc1ccc2c(c1)Oc1ccccc1C=C2C(=O)O	4.3*	1	-1	1	-1
Cc1cccc(OCC(=O)Nc2cc(C)c(C)cc2O)c1	-1	3	0	1	3
COc1ccc(C(=O)Cc2ccc3c(c2)OCO3)c(O)c1	1	4	1.4*	3	9
Cc1ccc(Cn2cc(COC(=O)N3CCOCC3)nn2)cc1	/	-1	1	0	6
O=C1C(=O)c2ccccc2C(O)=C1c1ccccc1F	2	-2	-1	-1	-5
COC(=O)[C@H]1C[C@@]2(C3C=CC=C3)c3ccccc3N[C@H]2N1	/	1	-1	0	5
O=C(NCc1ccc(C(F)(F)F)cc1)O[C@H]1CC[C@@]23CCCN2C(=O)CCC[C@H]3C1	/	-1	-2	/	-4
CCC(=O)N(C)CCc1cc2c(c(OC)c1/C=N/NC(=O)c1ccncc1)OCO2	4.2*	0	-1	0	2
C#CC1c2ccccc2CCN1CC=C (stereo unspecified)	/	-2	-1	-2	-2
CCOC(=O)c1c(C)[nH]c(C2=NNC(=Nc3ccccc3OC)SC2)c1C	1	6.0*	0	1	3
CCOC(=O)N1CCN(C(=O)C[C@@H]2C(=O)N(Cc3ccc(OC)cc3)/C3=C/CCCCC[C@@]32C(=O)OCC)CC1	/	-2	-2	0	1
Cc1occc1C(=O)N/N=C/C=C/c1ccc(N(C)C)cc1	1	2	0	3.8*	12*
O=C(COc1ccccc1F)NNC(=O)c1cccc(-n2cccc2)c1	1	6.3*	-1	1	1
COCCCNC(=O)c1nnn2c1nc(N)c1cc(Cl)ccc12	/	0	-1	2	1
CCOc1ccc(C(=O)NCCCCNC(=O)c2ccc(OCC)cc2)cc1	2	0	-2	0	6
Fc1cccc(C2NN=C(c3ccccc3)S2)c1 (stereo unspecified)	3	10*	2.3*	4.5*	28*
COc1cc(C)ccc1OCc1cc(C(=O)NC(C)Cn2cncn2)no1 (stereo unspecified)	2	4	1	2	11*
CCCCN1CC(COCc2ccccc2)Oc2cccc(Sc3ccc(OC)c(OC)c3)c2S1(=O)=O (stereo unspecified)	/	1	-1	4.2*	3
NC(=O)c1ccccc1NC(=O)/C=C/c1ccc(Cl)cc1	-1	2	0	1	13*
